TIM10 inh = growth inhibitors of isogenic TIM10 control yeast, primary screen, counter-screen for tim10-1 yeast inhibitor project, luminescence, uHTS; S. cerevisiae TIM10 strain growth, BacTiter-Glo luminescence, 24 h; inhibition, % at 10 µM; 1.4% of 330,000 active;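 active = inhibition of 40% or more at the single tested concentration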;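 note: wild-type TIM10 isogenic control strain grown at permissive 25 °C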
SKKanGAS inh = S. pyogenes SKKanGAS growth inhibitors in kanamycin, primary screen, streptokinase expression inhibitor project, SKKanGAS strain, BacTiter-Glo luminescence. 6 h. inhibition, % at 7.5 µM. 1.3% of 300,000 active;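 active = mean replicate score, as percent of positive control median, at least 50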;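 note: strain carries kanamycin resistance gene driven by streptokinase promoter and grows in 40 µg/ml kanamycin; loss of luminescence reflects streptokinase promoter inhibition or plain growth inhibition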
NLRP3 yeast inh = NALP3 inflammasome inhibitors in reconstituted yeast, primary screen, luminescence, uHTS. Yeast reconstituted NLRP3/ASC/caspase-1, beta-gal luminescence, 24 h. inhibition, % at 10 µM. 0.39% of 330,000 active;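 active = inhibition of 50% or more; inactive = inhibition below 50%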
PfHsp90 yeast 2 = growth inhibition of PfHsp90-expressing yeast, primary screen, antimalarial PfHsp90 inhibitor project, S. cerevisiae, BacTiter-Glo luminescence, single point, set 2; BacTiter-Glo ATP, 48 h; yeast lacking PDR1 and PDR3 efflux regulators; inhibition, % at 9.4 µM; 0.32% of 310,000 active;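 active = every replicate shows inhibition above about 80%, whatever the replicate mean, limit read from the data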
tim10-1 inh = growth inhibitors of tim10-1 mutant yeast, primary screen, luminescence, uHTS; S. cerevisiae tim10-1 ts strain growth, BacTiter-Glo, 24 h; inhibition, % at 20 µM; 2.2% of 330,000 active; AID 463190, 2010;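 active = inhibition of at least 40%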;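 note: mutant grown at 25 °C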
tim23-1 inh = growth inhibitors of tim23-1 mutant yeast, primary screen, luminescence, uHTS; S. cerevisiae tim23-1 growth, BacTiter-Glo luminescence, 24 h; inhibition, % at 20 µM; 1.3% of 330,000 active;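 active = growth inhibition of the mutant yeast at or above 50%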;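 note: temperature-sensitive mutant grown at 25 °C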
tim10-1 conf = growth inhibitors of tim10-1 mutant yeast, confirmation, single concentration, luminescence, S. cerevisiae; shares compounds with tim10-1 inh; S. cerevisiae tim10-1 ts strain growth, BacTiter-Glo, 24 h; inhibition, % at 20 µM; 56% of 7,400 active;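 active = inhibition of yeast growth at or above a set limit in either of two repeat tests at 20 µM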;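 note: tim10-1 mutant grown at permissive 25 °C to find synthetic lethal compounds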
Hits are given with their value; . = inactive; / = not tested or not shown. An excerpt weighted towards active compounds, which were near 4.6% of everything screened.

SMILES	TIM10 inh	SKKanGAS inh	NLRP3 yeast inh	PfHsp90 yeast 2	tim10-1 inh	tim23-1 inh	tim10-1 conf
Cc1c(Cl)cccc1NC(=O)COC(=O)Cn1cnc2c1c(=O)n(C)c(=O)n2C	.	/	.	.	.	.	/
COc1ccc(CCNC(=O)c2ccc(CNS(=O)(=O)c3cc(C)ccc3C)cc2)cc1OC	.	.	.	.	.	.	/
Cn1c(=O)c2c(nc(CN3CCN(c4ccccc4)CC3)n2CCCc2ccccc2)n(C)c1=O	.	.	.	/	43.2	.	.
Cc1c2c(c(C)n1C)C(C(=O)NC1CCCCC1)N(Cc1ccccc1)C2=O (stereo not drawn)	.	.	.	.	45	.	39
CCOc1ccccc1NC(=O)CN1C(=O)CSC(C)C1=O (stereo not drawn)	.	.	.	.	.	.	/
CCN(CC)CCCCN1c2ccccc2Sc2ccccc21	.	.	.	.	41	.	.
O=C(Nc1nnc(-c2ccco2)o1)c1cccc(Cl)c1	.	88	.	.	.	.	/
CC1CC/C(=N/Nc2ccccc2)C(=O)N1 (stereo not drawn)	.	.	.	.	.	.	/
Cc1cccc(/C(N)=N/OC(=O)COc2ccc(Cl)cc2)c1	.	/	.	/	50	.	46
S=C(NCCc1ccc(Cl)cc1)NCc1ccco1	.	.	.	.	.	.	/
Nc1c(-c2ccc(Cl)cc2)cnn1-c1cc(C(F)(F)F)cc(C(F)(F)F)c1	.	.	.	.	.	.	/
Cc1nc2scc(C)n2c(=O)c1S(=O)(=O)Nc1ccc(N2CCOCC2)c(Cl)c1	.	.	.	.	.	.	/
COc1ccc(CCNC(N)=S)cc1OC	.	.	.	.	.	.	/
CC1CCCCC1NC(=O)CCNS(=O)(=O)c1ccc(Cl)cc1 (stereo not drawn)	.	.	.	.	.	.	/
CC(=O)C1=C(C)N(Cc2ccccc2)C(=O)N[C@@H]1c1cccc(C(F)(F)F)c1	.	.	.	.	41	.	.
Cc1ccc(-c2csc(NC(=O)CN3CC(C)OC(C)C3)n2)cc1 (stereo not drawn)	.	.	.	.	40.0	.	34.2
C=CC[n+]1c(-c2ccc(C)cc2)csc1Nc1c(C)n(C)n(-c2ccccc2)c1=O	.	.	.	.	41	.	.
CC(C)CCNC(=O)NC(=O)COC(=O)/C=C/c1cccc([N+](=O)[O-])c1	.	.	.	.	42	.	.
COc1ccc(/C=C/C(=O)NC(=S)NNC(=O)[C@H]2C[C@@H]2c2ccccc2)cc1OC	.	63	.	.	48	.	.
Cc1nn(-c2ccccc2)c(Cl)c1C1C(C#N)=C(N)Oc2c1c(C)nn2-c1ccccc1 (stereo not drawn)	.	.	.	.	47.0	.	.
CNC(=O)[C@@H]1CCC(=O)N1	.	/	.	/	.	.	/
CCCn1nc(NC(=O)c2cccs2)c2cc3ccc(C)cc3nc21	.	.	.	.	.	.	/
COC(=O)c1ccc(/C=C2\CCn3c2nc2cc(C(=O)O)ccc2c3=O)cc1	.	.	.	.	.	.	/
O=S(=O)(c1ccccc1)c1cnc2ccccc2c1	.	.	.	.	.	.	/
CCCNC(=O)c1ccc(Cl)cc1Cl	.	.	.	.	97.3	.	.
SMILES	TIM10 inh	SKKanGAS inh	NLRP3 yeast inh	PfHsp90 yeast 2	tim10-1 inh	tim23-1 inh	tim10-1 conf
COc1cc(/C=C/C(=O)OCC(=O)N(C)C2CCS(=O)(=O)C2)ccc1OC(F)F (stereo not drawn)	.	.	.	.	.	.	/
O=C(/C=C/c1ccc([N+](=O)[O-])cc1)OCC(=O)N1CCCC1	.	/	.	.	.	.	/
Cc1c(C(=O)Nc2ccccc2-c2ccccc2)cccc1[N+](=O)[O-]	.	.	.	.	41.9	.	.
O=C(Nc1nnc(-c2ccccn2)o1)c1cccc(Br)c1	.	67	.	.	.	.	/
Cc1nn(Cc2c(F)c(F)c(F)c(F)c2F)c(C)c1NC(=O)c1ccc(COc2ccc(Cl)cc2Cl)o1	.	.	.	.	49	.	41
CCCC1(c2ccsc2)NC(=O)NC1=O (stereo not drawn)	/	/	/	.	/	/	/
O=C(CSc1nnc(COc2ccccc2)n1-c1ccccc1)c1ccccc1	.	.	.	.	40	.	.
CCC(C)(C)NC(=O)C(c1cccc(OC)c1OC)N(C(=O)CCC(=O)Nc1cc(C)on1)C(C)C (stereo not drawn)	.	.	.	.	.	.	/
Cc1cc(C)n(-c2ccn(Cc3ccc(Cl)cc3Cl)c(=O)n2)n1	.	.	.	/	40	.	.
Cc1nc2ccccn2c1C(=O)NNC(=O)Nc1cccc(C(F)(F)F)c1	.	.	.	.	.	.	/
C/C(=N\N=C1\NC(=O)C(CC(=O)Nc2ccc(Cl)cc2)S1)c1ccco1 (stereo not drawn)	.	.	.	.	.	.	/
C[C@]12C=CC(=O)C=C1CC[C@@H]1C2[C@@H](O)C[C@@]2(C)C1CC[C@]2(O)C(=O)COC(=O)CCC(=O)O (stereo partly drawn)	.	.	.	.	.	.	/
O=C(N/N=C/c1ccc([N+](=O)[O-])o1)c1cc(-c2cccc(Br)c2)nc2ccccc12	.	98	.	.	44	.	.
Cc1sc2ncnc(SCC(=O)N3CCC(c4noc5ccc(F)cc45)CC3)c2c1C	.	.	.	.	50	.	.
Cc1ccc(C(=O)CSc2nnc(CNc3ccc(C)cc3C)n2Cc2ccco2)cc1	.	.	.	.	.	.	/
Nc1nc(Sc2ccc([N+](=O)[O-])cc2[N+](=O)[O-])n[nH]1	.	.	.	.	.	.	/
COc1cc(/C=N\NC(=O)c2ccc(C)nc2)ccc1OC(=O)c1cccc(F)c1	.	.	.	.	.	.	/
Cc1ccc(Cl)cc1NC(=O)c1ccccc1OCC(=O)Nc1ccc(Cl)cc1	.	.	.	/	48	.	.
O=C(Nc1cccc(N2C(=O)C=CC2=O)c1)c1cccs1	.	.	.	.	62.8	.	56.6
COC(=O)C[C@H]1c2ccccc2S(=O)(=O)N1c1cccc(OC)c1	.	.	.	.	.	.	/
CCCC(=O)NC(c1ccc(OC)cc1)c1ccc2cccnc2c1O (stereo not drawn)	.	.	.	/	.	.	/
CCN1CCN(C(=O)CCc2nnc3ccc(N4CCC5(CC4)OCCO5)nn23)CC1	.	.	.	.	.	.	/
CC(C)(CNc1ccc(S(=O)(=O)C(F)(F)F)cc1[N+](=O)[O-])N1CCOCC1	.	.	.	.	.	.	/
O=C1/C(=C/c2cccnc2)SC(=S)N1CC1CCCO1 (stereo not drawn)	.	.	.	.	.	.	/

Screening data (PubChem)
